Here are results for 12 sequences from article PMC5700166.

Changes are numbered by the printed parent chain.

Experiment in all cases: protein-binding microarray (PBM); PBM: ~300 nM protein, 6 mM HEPES pH 7.8, 80 mM KCl, 0.5 mM EDTA, 0.5 mM EGTA, 6% glycerol, 35 ng/ul poly-dIdC, 1% milk, 1 h, room temperature; Ap Aiptasia and Nv Nematostella (sea anemones) / Co Capsaspora / Aq Amphimedon (sponge) / Dm Drosophila / Hu human; RHD is the Rel homology domain; high values mean tight binding
What all share (details): dsDNA, one strand shown

One experiment has as its target T1, GST-Ap-NF-kB RHD (Exaiptasia pallida (Aiptasia), UniProt A0A913YAJ5 2-422).
T1 sequence: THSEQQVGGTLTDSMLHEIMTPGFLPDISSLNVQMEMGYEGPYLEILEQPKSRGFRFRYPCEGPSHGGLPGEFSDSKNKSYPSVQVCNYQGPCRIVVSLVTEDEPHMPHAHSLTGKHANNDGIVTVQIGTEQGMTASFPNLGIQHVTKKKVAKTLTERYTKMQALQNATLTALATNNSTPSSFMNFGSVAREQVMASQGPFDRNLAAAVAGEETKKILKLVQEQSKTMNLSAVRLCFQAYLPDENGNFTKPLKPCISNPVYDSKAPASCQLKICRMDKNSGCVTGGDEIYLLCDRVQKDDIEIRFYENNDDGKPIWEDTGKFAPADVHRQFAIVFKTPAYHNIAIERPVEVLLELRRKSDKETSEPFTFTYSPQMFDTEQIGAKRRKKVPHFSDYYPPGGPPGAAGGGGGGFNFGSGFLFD

Experiment [1] addresses T2, GST-Nv-NF-kB (Cys allele) (Nematostella vectensis, UniProt E5G601 2-411).
T2 sequence: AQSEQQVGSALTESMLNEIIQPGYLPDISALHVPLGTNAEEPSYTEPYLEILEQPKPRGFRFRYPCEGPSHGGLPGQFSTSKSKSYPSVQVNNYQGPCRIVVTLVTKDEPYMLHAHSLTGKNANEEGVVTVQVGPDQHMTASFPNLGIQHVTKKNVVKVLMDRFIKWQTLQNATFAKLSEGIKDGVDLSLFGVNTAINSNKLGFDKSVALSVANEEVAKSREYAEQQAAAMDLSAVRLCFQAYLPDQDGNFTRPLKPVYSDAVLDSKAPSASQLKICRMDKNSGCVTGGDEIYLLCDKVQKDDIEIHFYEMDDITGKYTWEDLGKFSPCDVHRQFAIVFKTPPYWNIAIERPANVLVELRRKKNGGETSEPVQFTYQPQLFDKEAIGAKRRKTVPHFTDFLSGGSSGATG

In experiment [2] the target is T3, GST-Nv-NF-kB (Ser allele) (Nematostella vectensis, UniProt A7UNT2 2-411).
T3 sequence: T2 sequence with Q21R, C66S, S207N, E215Q, V217A, E225K, A268E, D399E

In the next experiment the target is T4, GST-Co-NF-kB (Capsaspora owczarzaki, UniProt F1ARL5 200-546).
T4 sequence: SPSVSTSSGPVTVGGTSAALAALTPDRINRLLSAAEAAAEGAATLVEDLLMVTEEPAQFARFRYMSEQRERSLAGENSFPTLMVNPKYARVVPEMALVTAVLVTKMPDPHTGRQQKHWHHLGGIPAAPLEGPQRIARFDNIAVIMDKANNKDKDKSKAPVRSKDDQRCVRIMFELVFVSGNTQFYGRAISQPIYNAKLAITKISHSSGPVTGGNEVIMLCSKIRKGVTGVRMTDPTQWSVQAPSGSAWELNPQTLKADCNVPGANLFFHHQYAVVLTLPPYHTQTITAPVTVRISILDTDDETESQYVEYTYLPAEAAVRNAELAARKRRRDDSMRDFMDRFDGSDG

The target in the next experiment is T5, GST-Dm-Relish (Drosophila melanogaster, UniProt Q94527 99-473).
T5 sequence: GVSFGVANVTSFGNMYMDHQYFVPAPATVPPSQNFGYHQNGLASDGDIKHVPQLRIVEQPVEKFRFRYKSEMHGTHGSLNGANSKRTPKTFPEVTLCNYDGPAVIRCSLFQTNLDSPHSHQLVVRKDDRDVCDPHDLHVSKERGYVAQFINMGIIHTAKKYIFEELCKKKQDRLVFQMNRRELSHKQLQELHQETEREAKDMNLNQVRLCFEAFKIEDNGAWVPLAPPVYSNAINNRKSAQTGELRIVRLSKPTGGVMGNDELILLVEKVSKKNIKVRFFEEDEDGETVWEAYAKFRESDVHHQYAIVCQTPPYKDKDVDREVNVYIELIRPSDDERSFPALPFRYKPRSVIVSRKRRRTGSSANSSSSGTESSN

In a further experiment the target is T6, GST-Aq-NF-kB (Amphimedon queenslandica, UniProt A9Y5G7 2-389).
T6 sequence: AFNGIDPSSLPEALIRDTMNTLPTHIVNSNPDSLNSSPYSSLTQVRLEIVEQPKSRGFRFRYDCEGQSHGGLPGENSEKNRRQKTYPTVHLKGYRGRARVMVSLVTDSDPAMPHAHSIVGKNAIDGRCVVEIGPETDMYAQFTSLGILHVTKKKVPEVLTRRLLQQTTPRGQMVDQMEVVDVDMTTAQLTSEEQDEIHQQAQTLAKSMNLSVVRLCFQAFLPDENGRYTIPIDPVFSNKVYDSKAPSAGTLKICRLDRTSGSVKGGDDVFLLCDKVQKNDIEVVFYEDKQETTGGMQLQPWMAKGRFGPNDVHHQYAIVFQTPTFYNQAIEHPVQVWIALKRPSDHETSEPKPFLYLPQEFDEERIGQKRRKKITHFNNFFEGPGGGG

The next experiment addresses GST-Hu-p50 (Homo sapiens, UniProt P19838 7-356).

GST-Hu-p50, sequence (P19838 7-356): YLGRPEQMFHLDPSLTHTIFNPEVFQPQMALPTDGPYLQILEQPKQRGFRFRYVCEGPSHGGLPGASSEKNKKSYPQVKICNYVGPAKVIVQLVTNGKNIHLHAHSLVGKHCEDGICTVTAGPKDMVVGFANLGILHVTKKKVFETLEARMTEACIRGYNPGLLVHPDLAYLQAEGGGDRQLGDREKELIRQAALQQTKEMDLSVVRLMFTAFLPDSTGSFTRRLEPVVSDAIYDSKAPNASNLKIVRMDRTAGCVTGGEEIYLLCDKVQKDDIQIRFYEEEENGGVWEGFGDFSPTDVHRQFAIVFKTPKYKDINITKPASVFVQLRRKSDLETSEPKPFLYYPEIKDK

“CCGATTAACATCAAAGCCCCCCCTGATGTTAATCGGGTCTTGATTCGCTTGACGCTGCTG”: the binding signal with GST-Ap-NF-kB RHD worked out at 5.97 z-score; in experiment [1] it was 4.23 z-score; in experiment [2], 4.62 z-score; in the experiment with GST-Co-NF-kB it was 4.66 z-score; with GST-Dm-Relish, 6.01 z-score; with GST-Aq-NF-kB, 5.12 z-score. The sequence further came in with a binding signal with GST-Hu-p50 of 4.63 z-score.

As for “CCGATTAACATCAGGGGAAGATATGATGTTAATCGGGTCTTGATTCGCTTGACGCTGCTG”, the binding signal was determined as 6.06 z-score in the experiment with GST-Ap-NF-kB RHD; 6.63 z-score in experiment [1]; 7.91 z-score in experiment [2]; 8.77 z-score in the experiment with GST-Co-NF-kB; 4.01 z-score in the experiment with GST-Dm-Relish; 6.09 z-score in the experiment with GST-Aq-NF-kB. The same sequence came in with a binding signal with GST-Hu-p50 of 5.33 z-score.

On to “CCGATTAACATCAAAGTTCCCCCTGATGTTAATCGGGTCTTGATTCGCTTGACGCTGCTG”, for which the binding signal in the experiment with GST-Ap-NF-kB RHD was 8.84 z-score; in experiment [1] it was 8.65 z-score; in experiment [2], 9.29 z-score; in the experiment with GST-Co-NF-kB it was 11.3 z-score; in the experiment with GST-Dm-Relish it was 8.65 z-score; with GST-Aq-NF-kB it was 7.49 z-score. Also, the binding signal with GST-Hu-p50 came to 6.75 z-score.

With “CCGATTAACATCAATAATTCCCCTGATGTTAATCGGGTCTTGATTCGCTTGACGCTGCTG”, the binding signal was 8.52 z-score in the experiment with GST-Ap-NF-kB RHD; 10.6 z-score in experiment [1]; 11.8 z-score in experiment [2]; 8.63 z-score with GST-Co-NF-kB; 7.98 z-score with GST-Dm-Relish; 7.59 z-score with GST-Aq-NF-kB. Besides, the binding signal in the experiment with GST-Hu-p50 was found to be 6.96 z-score.

With “CCGATTAACATCAGGGGAAACAATGATGTTAATCGGGTCTTGATTCGCTTGACGCTGCTG”, the binding signal with GST-Ap-NF-kB RHD amounted to 5.65 z-score; in experiment [1] it was 7.25 z-score; in experiment [2], 9.76 z-score; in the experiment with GST-Co-NF-kB, 8.67 z-score; in the experiment with GST-Dm-Relish, 3.09 z-score; with GST-Aq-NF-kB, 4.59 z-score. This sequence registered a binding signal with GST-Hu-p50 of 5.36 z-score.

Consider “CCGATTAACATCAATCTCCCCCCTGATGTTAATCGGGTCTTGATTCGCTTGACGCTGCTG”, for which the binding signal with GST-Ap-NF-kB RHD amounted to 7.54 z-score; in experiment [1], 5.24 z-score; in experiment [2] it was 7.29 z-score; with GST-Co-NF-kB it was 8.72 z-score; with GST-Dm-Relish, 4.23 z-score; with GST-Aq-NF-kB, 5.63 z-score. In the experiment with GST-Hu-p50, this sequence came in with a binding signal of 6.63 z-score.

For “CCGATTAACATCACAAATTACCCTGATGTTAATCGGGTCTTGATTCGCTTGACGCTGCTG”, the binding signal was determined as 3.66 z-score with GST-Ap-NF-kB RHD; 5.32 z-score in experiment [1]; 5.44 z-score in experiment [2]; 3.35 z-score in the experiment with GST-Co-NF-kB; 3.01 z-score with GST-Dm-Relish; 4.95 z-score with GST-Aq-NF-kB. Besides, the binding signal in the experiment with GST-Hu-p50 is 4.07 z-score.

Take “CCGATTAACATCAAAATGTCCCCTGATGTTAATCGGGTCTTGATTCGCTTGACGCTGCTG”: the binding signal with GST-Ap-NF-kB RHD turned out to be 6.81 z-score; in experiment [1] it was 6.47 z-score; in experiment [2] it was 7.12 z-score; with GST-Co-NF-kB it was 5.57 z-score; in the experiment with GST-Dm-Relish, 6.24 z-score; with GST-Aq-NF-kB, 5.89 z-score. Besides, the binding signal with GST-Hu-p50 was 5.58 z-score.

Take “CCGATTAACATCAGAATTCCCGATGATGTTAATCGGGTCTTGATTCGCTTGACGCTGCTG”: the binding signal in the experiment with GST-Ap-NF-kB RHD was 3.78 z-score; in experiment [1], 4.69 z-score; in experiment [2], 4.3 z-score; in the experiment with GST-Co-NF-kB, 3.92 z-score; with GST-Dm-Relish, 2.59 z-score; in the experiment with GST-Aq-NF-kB, 3.28 z-score. Besides, the binding signal with GST-Hu-p50 was 3.21 z-score.

For “CCGATTAACATCAAGAAGTTCCCTGATGTTAATCGGGTCTTGATTCGCTTGACGCTGCTG”, the binding signal in the experiment with GST-Ap-NF-kB RHD stood at 3.54 z-score; in experiment [1], 3.73 z-score; in experiment [2] it was 2.6 z-score; with GST-Co-NF-kB, 2.42 z-score; in the experiment with GST-Dm-Relish, 3.58 z-score; in the experiment with GST-Aq-NF-kB it was 4.79 z-score. The binding signal with GST-Hu-p50 was determined as 3.17 z-score.

As to “CCGATTAACATCAACATTTCCCCTGATGTTAATCGGGTCTTGATTCGCTTGACGCTGCTG”, the binding signal amounted to 6.31 z-score with GST-Ap-NF-kB RHD; 8.45 z-score in experiment [1]; 11.6 z-score in experiment [2]; 8.45 z-score with GST-Co-NF-kB; 3.46 z-score in the experiment with GST-Dm-Relish; 5.86 z-score in the experiment with GST-Aq-NF-kB. The same sequence registered a binding signal in the experiment with GST-Hu-p50 of 6.35 z-score.

Turning to “CCGATTAACATCAAAGTTTCCCATGATGTTAATCGGGTCTTGATTCGCTTGACGCTGCTG”, the binding signal came out at 2.54 z-score with GST-Ap-NF-kB RHD; 4.29 z-score in experiment [1]; 3.82 z-score in experiment [2]; 4.66 z-score in the experiment with GST-Co-NF-kB; 2.05 z-score with GST-Dm-Relish; 4.32 z-score with GST-Aq-NF-kB. Further, the binding signal with GST-Hu-p50 is 3.28 z-score.
